Bioassay records deposited in PubChem BioAssay by NMMLSC.
Rows were chosen to be rich in hits. Some 1.2% of all compounds tested hit in one or more screens of this group.
RGS7-Gao reg = RGS7-Galphao binding modulators, primary screen, biochemical, multiplexed bead flow cytometry. Guanine nucleotide-binding protein G(o) subunit alpha (Homo sapiens), P09471. actives lie on both sides. binding response (% of control), % at 10 µM. 0.35% of 220,000 active; in the data active = binding response below about 49% or above about 150%; inconclusive = no clear call, values can overlap the other calls; inactive = in between;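 note: fluorescent Galphao held in activated GDP-AlF4 state binding bead-coupled RGS7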
Target sequence (P09471 whole entry, looked up): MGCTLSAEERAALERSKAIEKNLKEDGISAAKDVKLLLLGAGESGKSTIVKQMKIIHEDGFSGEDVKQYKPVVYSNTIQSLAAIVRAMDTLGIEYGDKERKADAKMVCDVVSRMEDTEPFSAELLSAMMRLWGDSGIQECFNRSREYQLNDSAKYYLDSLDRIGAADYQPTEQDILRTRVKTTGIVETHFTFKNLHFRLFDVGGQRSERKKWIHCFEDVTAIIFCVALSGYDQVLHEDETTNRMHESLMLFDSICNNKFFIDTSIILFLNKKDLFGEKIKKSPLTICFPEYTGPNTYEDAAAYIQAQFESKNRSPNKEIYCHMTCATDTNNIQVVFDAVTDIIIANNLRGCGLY
GSH fluor = compound fluorescence on glutathione beads, profiling panel, artefact control, biophysical, 488/530 nm, flow cytometry | GSH beads flow cytometry, compound fluorescence 488/530 nm; stronger effect = higher value | fluorescence (KMESF) at 10 µM | 0.25% of 190,000 active | AID 1776, 2009; in the data active = fluorescence above about 89;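 note: glutathione beads carrying GST-tagged Bcl family fusion proteins plus one bare bead set; values are compound well signal with DMSO vehicle wells as background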
RGS8-Gao = RGS8-Galphao binding modulators, primary screen, biochemical, multiplexed bead flow cytometry; 0.34% of 220,000 active; response (percent of control binding), % at 10 µM; actives lie on both sides; AID 1423, 2008; in the data active = response below about 60% or above about 140%; inactive = in between;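 note: Galphao activated as the GDP aluminium fluoride complex binding bead-coupled RGS8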
RGS16-Gao HTS = modulators of RGS16 binding to Galphao, primary screen, biochemical, human proteins, multiplexed bead flow cytometry; bead-based flow cytometry RGS16-Galphao binding, fluorescence; actives lie on both sides; binding response (% of control), % at 10 µM; 0.38% of 220,000 active;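 note: Galphao activated by GDP with aluminum fluoride before binding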
RGS4-Gao reg = modulators of RGS4 binding to Galphao, primary screen, biochemical, multiplexed bead flow cytometry; binding response (% of control), % at 10 µM; actives lie on both sides; AID 1415, 2008; 0.33% of 220,000 active; Guanine nucleotide-binding protein G(o) subunit alpha (Homo sapiens), P09471; in the data active = binding response below about 49% or above about 150%; inactive = in between;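 note: fluorescent Galphao activated with aluminum fluoride binding bead-coupled RGS4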
Avidin fluor = green autofluorescence of compounds with avidin beads – biophysical, 488/530 nm, flow cytometry, artefact control, profiling panel. fluorescence (KMESF) at 10 µM. AID 1775, 2009. compound fluorescence 488/530 nm; stronger effect = higher value. 0.38% of 220,000 active; in the data active = fluorescence above about 47
RGS4-Gao HTS = modulators of RGS–Galpha-o binding, primary screen, biochemical, multiplexed beads, flow cytometry, RGS4/7/8/16/19; shares compounds with RGS16-Gao HTS; multiplexed bead flow cytometry; RGS4–Galpha-o binding response, % at 10 µM; 99% of 1,600 active; AID 1504, 2009;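 note: fluorescently labeled Galpha-o bound to GDP with aluminium fluoride binding biotinylated RGS beads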
Target sequence (P09471 whole entry, looked up): as above
Target sequence (P49798 whole entry, looked up): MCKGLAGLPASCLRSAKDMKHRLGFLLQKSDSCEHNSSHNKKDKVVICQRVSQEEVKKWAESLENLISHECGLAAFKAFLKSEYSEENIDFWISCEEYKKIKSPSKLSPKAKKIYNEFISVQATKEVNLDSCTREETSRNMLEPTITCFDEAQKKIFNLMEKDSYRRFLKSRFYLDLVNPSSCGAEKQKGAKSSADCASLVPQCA
Avidin counter = disruption of biotin probe capture by avidin, counter-screen for RGS protein interaction modulators, biochemical, flow cytometry, bead-based | shares compounds with RGS16-Gao HTS | streptavidin beads, fluorescein-biotin binding | inhibition, % at 10 µM | 1,700 tested, under 10 active | AID 1783, 2009;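 active = inhibition above 50%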;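 note: median green fluorescence of gated singlet beads compared with DMSO control wells; 0% = DMSO wells and 100% = complete loss of bead fluorescence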
RGS8-Gao single = RGS8-Galphao binding modulators, confirmation, biochemical, multiplexed bead flow cytometry, single concentration; shares compounds with RGS16-Gao HTS; bead-based flow cytometry RGS8-Galphao binding, fluorescence; actives lie on both sides; binding response (% of control), % at 10 µM; 3% of 1,700 active; in the data active = binding response below about 72% or above about 130%; inactive = in between;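 note: Galphao activated as GDP AlF4 complex before binding bead RGS8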
RGS7-Gao confirm = RGS7-Galphao binding modulators, confirmation, biochemical, multiplexed bead flow cytometry, single concentration; shares compounds with RGS16-Gao HTS; bead-based flow cytometry RGS7-Galphao binding; actives lie on both sides; response (percent of control binding), % at 10 µM; 7.8% of 1,700 active; AID 1837, 2009; in the data active = response below about 75% or above about 130%; inactive = in between;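 note: fluorescent Galphao activated with GDP and aluminum fluoride binding bead-coupled RGS7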
RGS16-Gao conf = modulators of RGS16-Galphao protein binding, confirmation, biochemical, single concentration, multiplexed bead flow cytometry; response (% of control binding), % at 10 µM; shares compounds with RGS16-Gao HTS; bead-based flow cytometry; actives lie on both sides; 4% of 1,700 active; in the data active = response below about 74% or above about 130%; inactive = in between;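 note: Galphao activated as the GDP aluminium fluoride complex binding bead-coupled RGS16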
RGS4-Gao single = modulators of RGS4-Galphao protein binding, confirmation, biochemical, single concentration, multiplexed bead flow cytometry; AID 1840, 2009; binding response (% of control), % at 10 µM; 4% of 1,700 active; shares compounds with RGS16-Gao HTS; actives lie on both sides; in the data active = binding response below about 74% or above about 130%; inactive = in between
RGS19-Gao conf = regulators of RGS19-Galphao binding, confirmation, biochemical, single point, multiplexed bead flow cytometry; bead-based flow cytometry RGS19-Galphao binding; actives lie on both sides; response (percent of control binding), % at 10 µM; shares compounds with RGS16-Gao HTS; 5% of 1,700 active; in the data active = response below about 50% or above about 160%; inactive = in between;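 note: 100% = no compound control and 0% = blank background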
* marks the source's active call; other numbers are inactive results; ? = inconclusive; · = not tested or not shown; [ ] = remark or other dose. Unless noted, the rule behind the calls is not given here.

SMILES | RGS7-Gao reg | GSH fluor | RGS8-Gao | RGS16-Gao HTS | RGS4-Gao reg | Avidin fluor | RGS4-Gao HTS | Avidin counter | RGS8-Gao single | RGS7-Gao confirm | RGS16-Gao conf | RGS4-Gao single | RGS19-Gao conf
O=C(C(Cc1ccccc1)n1cccc1)N1CCN(Cc2ccccc2)CC1 (stereo unspecified) | 116.4 | 22 | 144.1*[activator] | 209.4 | 113.2 | 3 | 113.2* | 2.2 | 99.3 | 95.0 | 103.3 | 97.2 | 85.8
CCOc1ccc(-c2nnc(-c3ccccc3)o2)cc1 | 94.5 | 16 | 99.2 | 94.7 | 95.6 | 5 | · | · | · | · | · | · | ·
C=C(C)CC(NCCc1ccccc1)c1ccco1 (stereo unspecified) | 134.6 | 14 | 106.3 | 135.2 | 155.8*[activator] | 15 | · | -0.1 | 99.4 | 89.2 | 96.1 | 95.6 | 81.8
CCN(CC)c1nc(N)nc(N(c2ccccc2)c2ccccc2)n1 | 154.7*[activator] | 21 | 98.9 | 103.3 | 105.2 | 73* | 105.2* | -0.3 | 97.1 | 62.7* | 88.7 | 72.6* | 73.9
O=C(NC(=O)c1cnccc1C(F)(F)F)Nc1ccccc1 | ? | · | 87.9 | 87.2 | 85.7 | 5 | · | · | · | · | · | · | ·
OCCC1CN(Cc2nc3c(s2)CCCC3)CCN1CCc1ccccc1 (stereo unspecified) | 102.9 | 17 | 99.0 | 101.5 | 99.1 | 5 | · | · | · | · | · | · | ·
O=C(O)C1CCCCC1C(=O)Nc1cc(Cl)ccc1Cl (stereo unspecified) | 49.2* | 30 | 58.9* | 98.8 | 87.2 | 5 | 87.2* | 1.4 | 99.9 | 102.2 | 101.0 | 102.3 | 105.3
CCCCc1nnc(NC(=O)CSc2nc(=O)cc(N)n2-c2cccc(C)c2)s1 | 103.6 | · | 104.2 | 112.1 | 105.8 | 31 | · | · | · | · | · | · | ·
CC12CCC(C(=O)Nc3ccc(Cl)cc3)([C@H](Br)C1=O)C2(C)C (stereo partly specified) | · | · | · | · | · | · | · | -0.3 | 101.2 | 106.8 | 103.1 | 99.8 | 105.0
COc1ccc2c(c1OC)C(=O)OC2Nc1ncc(Br)cc1Br (stereo unspecified) | 111.8 | 46 | 124.7 | 187.8*[activator] | 124.2 | 5 | 124.2* | 0.3 | 99.7 | 102.4 | 100.1 | 100.3 | 100.0
C[C@@H]1NC(=O)c2cc([N+](=O)[O-])cc(I)c2NCCCC[C@@H](C(N)=O)NC(=O)[C@H](CC(N)=O)NC1=O | 106.3 | 16 | 126.3 | 195.8 | 109.6 | 11 | · | · | · | · | · | · | ·
CCOC(=O)N1CCN(C(=O)CCCn2c(=S)[nH]c3ccccc3c2=O)CC1 | · | 45 | · | · | · | · | · | 0.4 | 102.2 | 98.2 | 106.8 | 102.8 | 102.5
O=C(Nc1nnc(/C=C/c2ccccc2)s1)c1ccco1 | ? | · | 105.1 | 124.3 | 118.0 | 20 | · | · | · | · | · | · | ·
O/N=C/c1cccnc1Sc1ccccc1 | 157.3*[activator] | 11 | 162.5*[activator] | 179.9*[activator] | 152.4*[activator] | 24 | · | -0.2 | 101.9 | 99.5 | 101.3 | 99.2 | 105.7
O=C(Nc1ccccc1[N+](=O)[O-])C1(c2ccccc2)CCOCC1 | 333.5*[activator] | 23 | 97.4 | 110.3 | 141.1 | 202* | 141.1* | 2.0 | 97.8 | 91.3 | 95.0 | 96.1 | 89.3
Cc1ccc(Cl)cc1NC(=O)Cn1cc2c(n1)CCCC2 | 101.3 | 15 | 102.3 | 105.0 | 101.6 | 27 | · | · | · | · | · | · | ·
Cc1cc(NC(=O)c2ccccc2)nc(C)n1 | ? | · | 149.8*[activator] | 173.7 | 174.4*[activator] | 4 | · | -0.4 | 103.6 | 105.0 | 105.4 | 104.4 | 99.7
O=C(NCCN=C1NS(=O)(=O)c2ccccc21)c1ccncc1 | 163.0*[activator] | 10 | 114.3 | 125.0 | 148.3 | 72* | 148.3* | -1.4 | 100.5 | 98.3 | 101.3 | 100.7 | 100.3
NS(=O)(=O)c1cc(C(=O)OCC(=O)c2ccc3c(c2)OCCO3)ccc1Cl | 179.2*[activator] | 15 | 102.0 | 99.7 | 106.1 | 51* | 106.1* | 0.1 | 103.0 | 89.0 | 100.9 | 96.3 | 79.0
COc1ccc(-c2nnc(N(C)C(=O)C3CCCO3)s2)cc1 (stereo unspecified) | 104.5 | 22 | 104.4 | 110.6 | 104.2 | 20 | · | · | · | · | · | · | ·
COc1ccc([N+](=O)[O-])cc1NC(=O)Cc1ccc(C)cc1 | 78.6 | 9 | 68.1 | -0.2* | 84.3 | 6 | 84.3* | 1.1 | 102.2 | 99.8 | 99.0 | 101.9 | 86.2
Cc1ccccc1NC(=O)Cn1nnc(-c2ccc(CN3CCC(C)CC3)cc2)n1 | ? | · | 104.9 | 102.2 | 103.5 | 8 | · | · | · | · | · | · | ·
CN1C(=CC=C2C=C(I)C(=O)C(I)=C2)C(C)(C)c2ccccc21 | ? | · | 96.7 | 97.8 | 102.3 | 20 | · | · | · | · | · | · | ·
COc1ccc(C(=O)NC(=O)Nc2ncccc2C)cc1 | 73.7 | 48 | 69.9 | 2.9* | 77.2 | 2 | 77.2* | -1.1 | 102.0 | 106.8 | 103.6 | 102.9 | 100.0
CCN1CCN(Cc2c(O)ccc3c2O/C(=C\C=C\c2ccccc2)C3=O)CC1 | 103.2 | 11 | 117.4 | 186.6*[activator] | 105.7 | 17 | 105.7* | -1.4 | 100.0 | 100.8 | 99.4 | 100.9 | 100.1
CC(C)(C)c1ccc(NC(=O)COC(=O)C2=COCCO2)cc1 | 109.0 | 4 | 105.5 | -183.3* | 116.8 | 3 | 116.8* | 0.5 | 92.8 | 59.7* | 74.6 | 73.4* | 57.4
